The list is not random: actives were taken first. Their share in the collection is about 10%.
SARS PLP yeast: inhibitors of SARS-CoV papain-like protease in yeast; 330,000 compounds, 0.19% hits; Potency, µM (top dose mostly 32.9 µM), actives largely listed as activators; S. cerevisiae expressing SARS-CoV PLpro, growth rescue; calls by dose curve; also: nearly all actives have a fitted effect of over 55% in size
NS1 inh: inhibitors of influenza NS1 protein function; 270,000 compounds, 0.4% hits; Potency, µM (doses to about 46.1 µM); calls by dose curve; also: actives are rising curves; nearly all actives have a fitted effect of over 50% in size
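A cell-based growth assay was used: compounds that relieve NS1-induced slow growth of budding yeast raise OD600. Assay medium was yeast nitrogen base with ammonium sulphate and -URA supplement, pH 6.0, with 2% galactose.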
Pf growth 48h: P. falciparum growth inhibition at 48 hours (one generation). P. falciparum luciferase growth in erythrocytes, 48 h. Potency, µM (doses to about 28.7 µM), usual class: inhibitors. 310,000 compounds, 5.9% hits. AID 504832
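Compounds are pin-transferred into medium, infected erythrocytes (2% hematocrit, 0.1% parasitemia final) are added, and plates sit one parasite generation at 37 C in 5% CO2. Detection reagent is then added and luminescence measured.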
Pf growth 96h: P. falciparum growth inhibition at 96 hour, primary screen for plastid delayed-death inhibitors. P. falciparum luciferase reporter growth, 96 h. 320,000 compounds, 6.9% hits. Potency, µM (titrated, usually from 28.7 µM), hits mostly inhibitors. AID 504834
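Luminescence readout: decreased luciferase signal marks inhibited growth of reporter-expressing P. falciparum in infected red cells (2% hematocrit, 0.05% parasitemia final), exposed to compound two generations (96 h, 37 C, 5% CO2).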
Each line names hits and unclear results; the compound was inactive in the other large screens. Unless noted, calls follow the shape of the dose curve; as a rule, active = well fitted inhibition curve with a large enough effect; inconclusive = small, poorly fitted or top-dose-only effect, or another doubt; inactive = no such curve, though single readings can be large or run the other way.

COc1cccc(N2CCN(C(=O)CN(c3cc(C)cc(C)c3)S(=O)(=O)c3c(C)noc3C)CC2)c1	Pf growth 48h inconclusive, Pf growth 96h 10µM
Cc1ccc(N(C(=O)c2snc(C(N)=O)c2N)C(C(=O)NCC2CCCO2)c2ccc(C)o2)c(C)c1 (stereo unspecified)	Pf growth 48h inconclusive, Pf growth 96h inconclusive
COc1ccc(CC(=O)NNC(=O)COc2ccc(Cl)cc2C)cc1S(=O)(=O)N1CCOCC1	none (no result: NS1 inh)
c1ccc(-c2nc(SCc3nc4ccccc4[nH]3)c3oc4ccccc4c3n2)cc1	none (no result: NS1 inh, Pf growth 48h, Pf growth 96h)
COc1ccc(NC(=O)Nc2cccc(C(F)(F)F)c2)cn1	Pf growth 48h 13µM, Pf growth 96h inconclusive
O=c1cc(CSc2ccccn2)c2ccccc2[nH]1	Pf growth 96h 9.3µM
Cc1nnc(SCC(=O)NNC(=O)c2ccc(F)cc2)n1Cc1ccccc1	none (no result: NS1 inh, Pf growth 48h, Pf growth 96h)
O=C(NNC(=O)c1cc(OCC(F)(F)F)ccc1OCC(F)(F)F)c1cccc(C(F)(F)F)c1	Pf growth 48h 15µM, Pf growth 96h inconclusive
COc1ccc(OC)c(-c2nc(C(=O)NCCCN3CCOCC3)cc3c2[nH]c2ccccc23)c1	SARS PLP yeast inconclusive, Pf growth 48h 2.3µM, Pf growth 96h 2.9µM
Cc1ccc(S(=O)(=O)NC(C(=O)N2CCN(S(=O)(=O)c3cccc(F)c3)CC2)C(C)C)cc1 (stereo unspecified)	Pf growth 48h inconclusive (no result: NS1 inh)
COc1ccccc1NC(=O)C1=C(C)NC2=C(C(=O)CC(c3ccc(OC)c(OC)c3)C2)C1c1coc2ccccc2c1=O (stereo unspecified)	Pf growth 48h 12µM
COc1cccc(/C=C/C(=O)OCC(=O)N2CCCC2)c1OC	none (no result: NS1 inh, Pf growth 48h, Pf growth 96h)
Cc1nn(CC(=O)N2CCN(S(=O)(=O)c3ccccc3)CC2)c(C)c1[N+](=O)[O-]	none (no result: NS1 inh)
O=C(O)C(Cc1ccccc1)N1C(=O)c2ccccc2C1=O (stereo unspecified)	Pf growth 96h 15µM (no result: Pf growth 48h)
O=[N+]([O-])c1cccc(-c2c(-c3ccccc3)ncc3ccc(F)cc23)c1	Pf growth 96h 4.7µM (no result: NS1 inh)
CC(C)N1CCc2c(sc(NC(=O)c3ccc(S(=O)(=O)N4CCc5ccccc54)cc3)c2C(N)=O)C1	Pf growth 48h 4.15µM, Pf growth 96h 7.38µM
NCCc1ccc(OCc2ccccc2)c(OCc2ccccc2)c1	Pf growth 48h inconclusive, Pf growth 96h 10.4µM (no result: NS1 inh)
CCOC(=O)CNC(=O)CSc1ncnc2c1cnn2-c1ccc(Cl)cc1	none (no result: Pf growth 96h)
O=C(CSC(=S)N1CCOCC1)Nc1ccc(S(=O)(=O)Nc2ncccn2)cc1	none
Cc1ccc(-c2nc3ccccc3s2)cc1S(=O)(=O)N1CCOCC1	Pf growth 96h inconclusive (no result: Pf growth 48h)
COc1ccc(NC(=O)CN2C(=O)COc3ccc(S(=O)(=O)N4CCOCC4)cc32)cc1Cl	Pf growth 48h inconclusive, Pf growth 96h inconclusive
O=S(=O)(c1ccc(NC(=S)N/N=C/c2ccc(N3CCOCC3)cc2)cc1)N1CCOCC1	NS1 inh inconclusive, Pf growth 96h 5.9µM
O=S(=O)(/N=C(/Nc1ccc(Cl)c(S(=O)(=O)N2CCOCC2)c1)c1ccc(F)cc1)c1ccccc1	SARS PLP yeast inconclusive, Pf growth 48h inconclusive
Cc1cccc(NS(=O)(=O)c2ccc(C(=O)NCC3(N4CCCCC4)CCCCC3)cc2)c1C	Pf growth 48h 2.62µM (no result: SARS PLP yeast, NS1 inh)
Cc1cc(C)cc(N(CC(=O)Nc2ccc(-c3nc4ccc(C)cc4s3)cc2)S(C)(=O)=O)c1	Pf growth 96h 4.1µM
CCOc1ccccc1OCC(=O)OC(C)C(=O)Nc1ncc(Cl)cc1Cl (stereo unspecified)	none (no result: NS1 inh)
COc1cccc(NC(=O)CN(C)C(=O)/C=C/c2cn(Cc3ccccc3)nc2-c2cccnc2)c1	Pf growth 48h inconclusive, Pf growth 96h inconclusive (no result: NS1 inh)
CN(C(=O)COC(=O)CNC(=O)c1ccc(Cl)cc1Cl)c1ccccc1	none (no result: NS1 inh)
CCOc1cc(/C=N/O)ccc1OCc1ccc(F)cc1	Pf growth 96h 3.7µM
CCc1nc2ccccc2c(C(=O)OCC(=O)N(CC(C)C)c2c(N)n(Cc3ccccc3)c(=O)[nH]c2=O)c1C	Pf growth 48h 11.7µM, Pf growth 96h 9.28µM (no result: NS1 inh)
COCCNC(=S)N/N=C/c1c2ccccc2cc2ccccc12	Pf growth 48h 6.6µM, Pf growth 96h 3.7µM
Cc1cccc(-n2cc(-c3ccc([N+](=O)[O-])cc3)[nH]c2=S)c1	none
CCOc1ccc(NC(=O)C(=O)NCCN2CCN(S(=O)(=O)c3ccccc3)CC2)cc1	none
O=C(N/N=C/c1cccc(Oc2ccccc2)c1)c1ccncc1	Pf growth 96h 3.7µM (no result: NS1 inh)
Cc1ccc(NC(=O)c2oc3ccc(S(=O)(=O)N4CCC5(CC4)OCCO5)cc3c2C)cc1C	SARS PLP yeast inconclusive, Pf growth 48h 13.1µM, Pf growth 96h inconclusive
COc1ccc(C(=O)NC(=S)N(C)C2CCCCC2)cc1	Pf growth 96h 11.7µM
CC(C)=CCC/C(C)=C/Cc1c(O)ccc(C(=O)/C=C/c2ccc(O)cc2)c1O	Pf growth 48h inconclusive, Pf growth 96h 8.28µM
CCN(CC)Cc1ccccc1CNC(=O)c1cccc(S(=O)(=O)Nc2ccc3c(c2)OCO3)c1	Pf growth 48h 9.3µM, Pf growth 96h inconclusive (no result: NS1 inh)
COc1ccc(N(CC(=O)N2CCN(c3ccccc3F)CC2)S(=O)(=O)c2c(C)n[nH]c2C)cc1	Pf growth 48h inconclusive, Pf growth 96h inconclusive (no result: NS1 inh)
CCN1CCN(Cc2ccc(NC(=O)c3ccc(C)c(NC(=O)C4=NN(c5ccccc5)C(=O)C4)c3)cc2C(F)(F)F)CC1	Pf growth 48h 0.41µM, Pf growth 96h 0.52µM
Cc1nnsc1C(=O)N/N=C/c1ccc(OC(F)(F)F)cc1	Pf growth 48h inconclusive (no result: NS1 inh)
CCc1ccc(NC(=O)CN2CCCN(S(=O)(=O)c3ccc(F)cc3)CC2)cc1	none
C#Cc1ccc([C@H]2C=C(C(=O)N3CCN(Cc4ccc5c(c4)OCO5)CC3)O[C@@H](OCC)[C@@H]2CCCO)cc1	Pf growth 48h 4.15µM, Pf growth 96h 4.15µM
Cc1ccc2[nH]c(C(=O)O)c(NC(=O)CN3CCN(c4cccc(C)c4C)CC3)c2c1	Pf growth 96h 4.7µM
CCCOc1c(Br)cc(C(=O)OCC(=O)NC(=O)c2cccn2C)cc1OC	none (no result: NS1 inh)
CCCCCCN(C(=O)CCl)c1ccccc1	Pf growth 48h inconclusive, Pf growth 96h inconclusive
COc1ccc2c(c1)-c1nc(/N=C/c3c(O)ccc4ccccc34)sc1CC2	Pf growth 96h 4.7µM
CCC(=O)NC(=S)Nc1ccc(N2CCN(C(=O)c3ccc(Cl)cc3)CC2)cc1	Pf growth 48h inconclusive, Pf growth 96h 12µM
CCOC(=O)c1ccccc1NC(=O)CSc1nc2ccccc2c(=O)n1CCCN1CCOCC1	none (no result: NS1 inh, Pf growth 48h, Pf growth 96h)
O=C(O)c1ccc(Br)c(S(=O)(=O)N2CCCC2)c1	SARS PLP yeast inconclusive, Pf growth 96h 13µM
N#C/C(=C\c1ccc(N2CCCC2)c([N+](=O)[O-])c1)c1nc2ccccc2[nH]1	Pf growth 48h inconclusive
COc1ccc(-c2csc3ncnc(N4CCN(Cc5ccccc5)CC4)c23)cc1	Pf growth 48h inconclusive, Pf growth 96h 6.6µM
C=CCNC(=O)c1ccccc1NC(=O)C1CC(=O)N(C(C)C)C1 (stereo unspecified)	none
COc1cc(OC)c(N(C)C(=O)c2cn(C)c(=O)c3cc(OC)c(OC)cc23)cc1Cl	none (no result: Pf growth 48h)
CCC(=O)c1ccc2c(c1)N(CCCN1CCN(CCO)CC1)c1ccccc1S2	Pf growth 48h 2.7µM, Pf growth 96h 4.8µM (no result: SARS PLP yeast, NS1 inh)
CCCCCCCNC(=O)C1(CC2CC(c3cccc(Br)c3)=NO2)CCN(C(=O)CCCCCBr)CC1 (stereo unspecified)	Pf growth 48h 13µM, Pf growth 96h inconclusive (no result: NS1 inh)
CCc1cc(=O)oc2cc(C)cc(OCC(=O)NCc3ccncc3)c12	none
CCCc1cc(C(=O)Nc2cc(C)ccc2O)no1	none
CCN1CCC(O)([C@H](C(=O)O)c2ccccc2)CC1	none (no result: SARS PLP yeast, Pf growth 48h, Pf growth 96h)

Assay outcomes (PubChem)
